Some test systems named below: NCI-H23 lung; NCI-H226 lung; NCI-H322M lung; HOP-62 NSCLC; HOP-92 NSCLC; NCI-H522 lung; A549/ATCC NSCLC; 786-0 renal; COLO 205 colon; DU-145 prostate; K-562 leukemia; MALME-3M melanoma; MDA-MB-231 breast; RXF 393 renal; SF-268 CNS; SF-295 CNS; SF-539 CNS; UACC-257 melanoma; M14 melanoma; NCI-H460 lung.
Experiment in all cases: NCI-60 one-dose screen, 48 h (100 = growth as untreated, 0 = no growth, -100 = all killed)
What all share (conditions): 10 µM unless noted

The text below walks through data of PubChem BioAssay (NCI).

This is part of a sample that, as a whole, favours compounds with a hit. Of some 83,000 tested, about 20% had one in any assay.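 96-well plates, one dose, 48 hours. Percent growth reported; active if below 10.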 Values without a mark were called inactive. The source made the active and inactive calls.

With `CCN1CCN(C(=O)[C@]23CC[C@@H](C)[C@H](C)[C@H]2C2=CC[C@@H]4[C@@]5(C)C/C(=C/c6cccc(OC)c6OC)C(=O)C(C)(C)[C@@H]5CC[C@@]4(C)[C@]2(C)CC3)CC1`, the growth with NCI-H23 lung is 42.9%; in the test on NCI-H226 lung, 46.2%; in the test on NCI-H322M lung it was 83.7%; in the test with HOP-62 NSCLC, 57.7%; in the test on HOP-92 NSCLC, 46.9%; in the test on NCI-H522 lung it was 52.9%. The growth is 36.1% in the test with A549/ATCC NSCLC; 49.7% in the test on 786-0 renal; 32.2% in the test with COLO 205 colon; 57.3% with DU-145 prostate; 16.3% in the test on K-562 leukemia; 35.2% in the test with MALME-3M melanoma. Moreover, the growth in the test with MDA-MB-231 breast was 36.5%; in the test with RXF 393 renal, 30.2%; in the test on SF-268 CNS, 45.5%; in the test on SF-295 CNS, 50.7%; in the test on SF-539 CNS it was 58.5%; in the test on UACC-257 melanoma, 46.4%. Also, the growth in the test on M14 melanoma was 29.5%.

With `Cc1ccc(N(CC(=O)Nc2ccc(S(=O)(=O)NC3CCN(C)CC3)cc2)S(=O)(=O)c2ccc(Cl)cc2)cc1`, the growth with NCI-H23 lung is 90.7%; in the test on NCI-H226 lung, 87.7%; in the test on NCI-H322M lung, 88.9%; with HOP-62 NSCLC, 96.2%; in the test with HOP-92 NSCLC it was 69.6%; in the test with NCI-H522 lung, 90.4%. For the same molecule, the growth with A549/ATCC NSCLC was 69.2%; with 786-0 renal, 87.4%; with COLO 205 colon it was -47.6% (active); with DU-145 prostate it was 71.9%; in the test on K-562 leukemia, 19.5%; in the test on MALME-3M melanoma, -47.5% (active). Besides, the growth in the test with MDA-MB-231 breast is 53.6%; with RXF 393 renal it was 36.4%; with SF-268 CNS, 68.7%; with SF-295 CNS, 101%; with SF-539 CNS it was 85.4%; in the test on M14 melanoma it was 63%.

Turning to `Cc1nn2c(-c3nc4cc(Cl)c(Cl)cc4[nH]3)c(-c3ccc(F)cc3)nc2s1`, the growth is 55.8% in the test with NCI-H23 lung; 4.31% (active) in the test with NCI-H226 lung; -20% (active) in the test on NCI-H322M lung; -36.8% (active) in the test on HOP-62 NSCLC; -13.4% (active) in the test on NCI-H460 lung; -7.53% (active) with HOP-92 NSCLC. Further, the growth was 65.2% with NCI-H522 lung; 5.51% (active) in the test on A549/ATCC NSCLC; -79.5% (active) in the test with 786-0 renal; 17.7% in the test with COLO 205 colon; 52.8% in the test with DU-145 prostate; 68% in the test with K-562 leukemia. Moreover, the growth in the test with MDA-MB-231 breast was -12.9% (active); in the test with RXF 393 renal, -5.06% (active); in the test on SF-268 CNS it was 28%; in the test with SF-539 CNS, 6.21% (active); with UACC-257 melanoma it was -21% (active); in the test on M14 melanoma, 30.1%.

Turning to `Nc1nc(N)c2nc3c(nc2n1)CCCCCCCCCC3`, the growth in the test with NCI-H23 lung is 37.1%; in the test on NCI-H226 lung it was 102%; with NCI-H322M lung, 59.1%; in the test on HOP-62 NSCLC it was 58.1%; with HOP-92 NSCLC, 79.7%; with NCI-H522 lung it was 53.8%. The growth with A549/ATCC NSCLC was 20.4%; in the test on 786-0 renal, 31.9%; in the test on COLO 205 colon, 54.1%; in the test with DU-145 prostate, 53.6%; in the test on K-562 leukemia, 29.1%; with MALME-3M melanoma, 79.1%. Also, the growth is 84.9% with MDA-MB-231 breast; 80% in the test with RXF 393 renal; 42.1% with SF-268 CNS; 59.6% in the test on SF-539 CNS; 55.5% in the test with UACC-257 melanoma; 33.1% in the test on M14 melanoma.

Regarding `NC1=NN=C2N(N)C(=O)c3cnn(-c4ccccc4)c3N2c2nc(-c3ccccc3)cc(-c3ccccc3)c21`, the growth is 94.1% with NCI-H23 lung; 87.4% in the test on NCI-H226 lung; 103% with NCI-H322M lung; 96.8% with HOP-62 NSCLC; 96.7% with HOP-92 NSCLC; 74.9% in the test with NCI-H522 lung. Further, the growth in the test with A549/ATCC NSCLC was 100%; in the test with 786-0 renal, 104%; in the test on COLO 205 colon, 116%; in the test with DU-145 prostate, 108%; in the test with K-562 leukemia, 92.9%; in the test on MALME-3M melanoma it was 120%. Further, the growth with MDA-MB-231 breast is 89.4%; in the test with RXF 393 renal it was 138%; with SF-268 CNS, 105%; with SF-295 CNS it was 94.6%; in the test with SF-539 CNS, 103%; with UACC-257 melanoma, 108%. In addition, the growth with M14 melanoma was 99.2%.

Turning to `CCN1CCN(c2nc(C)cc(N(CCCNc3ccnc4cc(Cl)ccc34)Cc3ccco3)n2)CC1`, the growth is 62.2% in the test on NCI-H23 lung; 86.4% in the test with NCI-H226 lung; 63.5% in the test with NCI-H322M lung; 52.1% with HOP-62 NSCLC; 65.3% in the test with HOP-92 NSCLC; 71.6% in the test on NCI-H522 lung. Besides, the growth in the test on A549/ATCC NSCLC is 50.4%; with 786-0 renal, 64.8%; with COLO 205 colon, -21.2% (active); in the test with DU-145 prostate, 55.5%; in the test with K-562 leukemia it was 8.16% (active); with MALME-3M melanoma, -6.8% (active). For the same molecule, the growth in the test with MDA-MB-231 breast is 11.6%; in the test with RXF 393 renal, 48.5%; in the test on SF-268 CNS, 55.7%; in the test on SF-295 CNS, 51%; in the test with SF-539 CNS, -63.5% (active); with UACC-257 melanoma, -2.43% (active). The growth in the test on M14 melanoma was -76% (active).

For the molecule `Cc1ccc(-c2nc([P+](c3ccccc3)(c3ccccc3)c3ccccc3)c(N3C[C@H]4C[C@H](C3)c3cccc(=O)n3C4)o2)cc1`, the growth with NCI-H23 lung was 82.3%; in the test with NCI-H226 lung it was 108%; in the test with NCI-H322M lung, 94.3%; in the test with HOP-62 NSCLC, 90.4%; with HOP-92 NSCLC, 62.6%; in the test with NCI-H522 lung it was 74.3%. In addition, the growth with A549/ATCC NSCLC is 99.1%; in the test with 786-0 renal it was 97.1%; with COLO 205 colon, 48.9%; in the test on DU-145 prostate, 98.3%; with K-562 leukemia, 47.3%; in the test on MALME-3M melanoma, 74.5%. The growth is 90.9% with MDA-MB-231 breast; 79.8% with RXF 393 renal; 91.1% in the test on SF-268 CNS; 96.1% in the test with SF-295 CNS; 99.7% in the test with SF-539 CNS; 37.5% in the test with UACC-257 melanoma. Further, in the test on M14 melanoma, the growth was 82.3%.

`COc1cccc(-c2nn(-c3ccccc3)cc2-c2ccnc(NCCNS(=O)(=O)c3ccc(Cl)cc3)c2)c1`: the growth was 32% with NCI-H23 lung; 41.8% in the test with NCI-H226 lung; 63.8% in the test with NCI-H322M lung; 53.5% with HOP-62 NSCLC; 7.77% (active) with HOP-92 NSCLC; 12.4% in the test with NCI-H522 lung. The growth in the test with A549/ATCC NSCLC was 27.4%; with 786-0 renal it was 40.3%; in the test with COLO 205 colon, 4.94% (active); in the test with DU-145 prostate it was 52.7%; in the test on K-562 leukemia, 11.7%; with MALME-3M melanoma, 50.3%. The growth with MDA-MB-231 breast is 19.3%; in the test on RXF 393 renal, 29.8%; in the test with SF-268 CNS, 45.7%; in the test with SF-295 CNS it was 21.7%; with SF-539 CNS, 54.1%; in the test with M14 melanoma, 28.6%.
